High-throughput results as filed in PubChem.
This is a sample that favours compounds with a hit; in the whole collection about 2.4% have one here.
D2 ag-1 = D2 dopamine receptor (human) agonism | activation, % at 2 µM | actives 0.53% (n = 340,000) | HEK293 T-REx D2 cells, calcium flux agonist mode | P14416;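 active = activation over 3 SD above normal in the single-dose calcium agonist read, cut at about 30% in these data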; note: 0% is about no effect
Target sequence (P14416 whole entry, looked up): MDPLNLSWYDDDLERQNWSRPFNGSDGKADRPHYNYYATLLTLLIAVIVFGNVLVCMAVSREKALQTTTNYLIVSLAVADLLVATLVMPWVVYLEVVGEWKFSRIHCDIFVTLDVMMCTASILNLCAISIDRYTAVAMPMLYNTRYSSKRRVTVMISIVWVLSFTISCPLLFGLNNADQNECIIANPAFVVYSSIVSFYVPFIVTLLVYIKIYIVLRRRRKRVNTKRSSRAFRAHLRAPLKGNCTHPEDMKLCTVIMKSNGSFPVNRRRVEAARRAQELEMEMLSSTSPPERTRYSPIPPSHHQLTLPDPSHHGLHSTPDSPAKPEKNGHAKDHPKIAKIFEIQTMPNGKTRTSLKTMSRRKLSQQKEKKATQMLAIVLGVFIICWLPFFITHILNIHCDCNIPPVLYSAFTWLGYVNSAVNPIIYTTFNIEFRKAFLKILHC
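Agonism scored from kinetic calcium signal (1 read/sec, 180 s) following compound pin transfer, after a 10 s baseline. Cells: HEK293 Trex line expressing inducible D2 receptor coupled to calcium, dye-loaded after overnight culture at 30 C.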
D2 ag-2 = agonists of human D2 dopamine receptor (beta-arrestin); P14416; DiscoveRx PathHunter D2 beta-arrestin, luminescence, 90 min; 100% = 57 uM dopamine signal; activation, % (no concentration beside the values); actives 0.084% (n = 360,000); AID 624465; in the data active = activation above about 40%; inconclusive = between about 15% and that limit
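DiscoveRx PathHunter D2 beta-arrestin cells (2,100/well) attached overnight, then compound-stimulated 90 min at 37 C in HBSS/10 mM HEPES/0.1% Tween-20 buffer; beta-galactosidase complementation read by luminescence after 1 h at ambient temperature. Dopamine 57 uM final (EC100) as control.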
D2 antag = D2 dopamine receptor (human) antagonism. P14416. HEK293 TREx D2 cells, calcium flux, dopamine EC80. inhibition, % at 10 µM. actives 2% (n = 340,000); in the data active = inhibition above about 30%; inactive = below that, where a call was filed; note: 0% is about no effect
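Cells plated overnight at 30 C with tetracycline; no-wash calcium dye, 30–90 min RT; 10 s baseline; compound pinned; 180 s read; EC80 dopamine added; another 180 s read.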
D2 PAM-1 = D2 dopamine receptor (human) potentiation; AID 485347; HEK293 T-REx D2, calcium flux, EC20 dopamine potentiation; potentiation, % at 10 µM; P14416; actives 0.34% (n = 340,000);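 active = potentiation over 3 SD above the plate norm, cut at about 30% in these data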; note: 0% is about no effect
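Calcium flux readout, no-wash dye, 1 read/s. Inducible HEK293 Trex D2 line, overnight 30 C. Compound alone 180 s (agonist flags), then EC20 dopamine, another 180 s to score potentiation.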
D2 PAM-2 = human D2 receptor positive allosteric modulation | DiscoveRx D2 beta-arrestin cells, luminescence, 90 min; 100% = 57 uM dopamine signal | actives 0.23% (n = 360,000) | potentiation, % (concentration not given with the values) | P14416; in the data active = potentiation above about 50%; inconclusive = mostly about 30% to 49%
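PathHunter D2 cells, attached overnight at 37 deg C, received compound in DMSO plus dopamine at EC20 (50 nM final) for 90 min at 37 deg C. Beta-arrestin recruitment was read as luminescence after 1 h with detection reagent at ambient temperature.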
Numbers without * were called inactive; ? = inconclusive; / = no result shown.

SMILES | D2 ag-1 | D2 ag-2 | D2 antag | D2 PAM-1 | D2 PAM-2
C=CCc1cccc(/C=N/NC(=O)C(C)Nc2cccc(C)c2)c1O (configuration not stated) | 0.0 | -4.2 | 31.0* | -8.7 | -11.7
Cc1cccc(CN2CCN(CC(=O)NCCc3ccc(Cl)cc3)C2=O)c1 | -0.7 | / | / | -8.4 | /
S=C(Nc1ccc(Cl)cc1Cl)NC1CCN(Cc2ccccc2)CC1 | 2.4 | -1.5 | 74.7* | -26.0 | -28.2
COc1cc(O)c(C(CCN2CCN(c3ccccc3)CC2)c2cc(OC)c(OC)c(OC)c2)c(OC)c1 (configuration not stated) | 1.1 | -2.0 | 67.1* | -22.7 | -24.0
CC1CC(=O)Nc2ccccc2N1C(=O)COc1cc(Cl)ccc1Cl (configuration not stated) | -0.1 | 1.8 | 30.4* | -4.3 | -4.4
O=C1CC(N2CCN(c3ccccc3)CC2)C(=O)N1c1ccc2c(c1)OCCO2 (configuration not stated) | 0.4 | -2.9 | 37.9* | -5.9 | -16.4
CCn1c(SCC(=O)Nc2ccc3c(c2)c2ccccc2n3CC)nnc1-c1ccco1 | 0.4 | 0.5 | 45.5* | 9.4 | -20.9
C=CCNC(=S)NNC(=O)CC12CC3CC(CC(C3)C1)C2 | 0.3 | -3.1 | 33.6* | -5.2 | -5.8
CSC1=NSC2=NC(=O)/C(=C/c3coc4ccc(O)cc4c3=O)C(=N)N12 | 48.4* | 6.6 | -5.0 | 1.1 | 27.7
Cc1cccc(N(C)C(=O)Cn2cnc3nc4c(cc3c2=O)CCCC4)c1 | / | / | / | 2.6 | /
CC(=O)N1c2ccc(S(=O)(=O)NCC3CCC(C(=O)Nc4cc(C)ccc4C)CC3)cc2CC1C (configuration not stated) | 0.4 | / | / | 4.4 | /
CCOC(=O)c1c(C)[nH]c(N=Nc2cccc(C)c2)c1C | 1.0 | -2.7 | 32.7* | 13.0 | -19.5
Cc1cc2c(cc1S(=O)(=O)CCC(=O)N1CCCCC1C)OCC(=O)N2 (configuration not stated) | 1.9 | / | / | 1.2 | /
CCCn1c2ccccc2c2nc3ccccc3nc21 | -1.5 | -3.5 | -0.4 | 46.9* | -12.9
Oc1ccc(/C=N/N2CCOCC2)c(O)c1O | / | ? | / | -3.2 | 54.2*
CC(=O)c1cc(-c2ccccc2)n(CC(=O)NCc2ccccc2C)c1C | -0.1 | / | / | -3.0 | /
COc1ccccc1C(=O)NNC(=O)c1ccc(O)cc1 | / | -1.0 | / | / | 0.6
c1ccc2c(C3OCC4(CCCC4)CO3)cccc2c1 | / | 1.3 | / | / | -8.1
CCC(C)c1ccc(NC(=S)NC2CCN(Cc3ccccc3)CC2)cc1 (configuration not stated) | / | -3.0 | / | -23.5 | -34.5
O=C(CCN1CCCCC1)Nc1cccc(Br)c1 | -0.2 | -4.6 | 54.8* | -11.1 | -5.8
Cc1ccc2nc(SCC(=O)Nc3cccc(Cl)c3)nc(=O)n2c1 | 0.6 | 2.6 | -13.6 | -6.3 | -6.1
CN1C(C(=O)NCCc2cccs2)CC2Cn3c(nc4cc(Cl)c(Cl)cc43)C21 (configuration not stated) | 0.8 | 2.9 | 47.5* | 0.4 | -16.8
Cc1ccc(NC(=O)Nc2nc(-c3ccc(C)s3)cs2)cc1 | 0.9 | 2.7 | -11.0 | 45.3* | -0.3
O=C(c1cccs1)N(Cc1ccco1)Cc1cc2ccccc2[nH]c1=O | 1.0 | -2.3 | 59.8* | -21.5 | -4.1
CCOC(=O)c1cc(S(=O)(=O)Nc2ccccc2)[nH]n1 | -1.0 | / | / | 11.5 | /
SMILES | D2 ag-1 | D2 ag-2 | D2 antag | D2 PAM-1 | D2 PAM-2
CCCNC(=O)COC(=O)c1ccc(N2CCCC2)c([N+](=O)[O-])c1 | 0.8 | 0.3 | -8.1 | 0.2 | 2.8
CCC(=O)N1c2ccc(S(=O)(=O)CCC(=O)NCCC3=CCCCC3)cc2CC1C (configuration not stated) | -0.4 | -0.1 | 30.9* | -14.2 | -34.6
COc1cc(SC)ccc1C(=O)Nc1nc2ccccc2[nH]1 | 0.9 | -11.0 | 33.9* | -6.6 | -13.3
CCCN1CNc2c(c(=O)[nH]c(=S)n2-c2ccccc2Cl)C1 | -0.3 | -4.4 | 2.6 | 67.6* | 2.2
CN1/C(=C\C=C(C#N)C#N)C(C)(C)c2ccccc21 | 5.5 | 0.7 | 24.1 | 1.6 | 0.4
CSc1c(CC(=O)Nc2ccccc2Cl)n(Cc2ccccc2)c2ccccc12 | -0.5 | -2.8 | -16.1 | 14.3 | -16.5
Cc1ccc(-c2onc3ccc(C4(C)OCCO4)cc23)cc1 | / | 12.7 | / | / | 68.8*
N/C(=N\OC(=O)c1cccs1)c1ccccc1 | -0.3 | 10.6 | -8.1 | -2.1 | ?
Cc1cccc(CSc2ncccc2C(=O)O)c1 | 0.6 | 1.3 | -20.0 | 5.3 | -2.6
Cn1c(=O)c2c(ncn2CC(N)=O)n(C)c1=O | 1.4 | 2.3 | 7.0 | 0.9 | -14.0
CC(C)N1C(=O)c2ccccc2C1C(=O)NC1CCCCCC1 (configuration not stated) | -1.8 | -2.1 | -12.2 | 31.3* | 4.8
Cc1cccc(C(=O)NC(=S)NNC(=O)c2ccccc2Cl)c1 | 31.2* | 1.3 | 25.2 | 6.0 | -11.7
Cc1c(Cl)c([N+](=O)[O-])nn1CC(=O)NCc1ccco1 | 0.9 | -1.8 | 42.1* | -3.6 | -10.8
COc1ccc(C(=O)Nc2nc3n(n2)C(c2ccc(Cl)cc2)C=C(c2ccccc2)N3)cc1OC (configuration not stated) | 9.5 | / | / | -10.7 | /
O=C(CSCn1nnc2c(=O)[nH]c(Cc3ccc(F)cc3)nc21)Nc1cccc(C(F)(F)F)c1 | 0.3 | / | / | / | /
CC1(C)C(=O)NC(=O)N1Cc1ccccc1 | -0.4 | -2.6 | 44.8* | -5.1 | -15.5
CCOc1ccc(-n2c(SCC(=O)N3CCC(C)CC3)nc3c([nH]c4ccccc43)c2=O)cc1 | / | / | / | -1.3 | /
Cc1ccccc1C(=O)Nc1nnc(SCc2cc(=O)n3ccccc3n2)s1 | 0.4 | / | / | 0.9 | /
Cc1cccnc1NC(=O)CSc1ccc2c(c1)OCCO2 | 1.8 | -1.3 | 32.1* | -0.7 | -1.5
CN1C(C(=O)c2ccccc2)=C(OC(=O)c2ccc(Br)cc2)c2ccccc2S1(=O)=O | 0.4 | / | / | 3.4 | /
CC(C)(C)c1ccc(C(=O)NC2(C(F)(F)F)C(=O)Nc3c2c(=O)[nH]c(=O)n3-c2ccccc2)cc1 (configuration not stated) | / | / | / | -3.7 | /
COc1ccc(NC(=O)CN2CCN(c3ccccc3F)CC2)cc1 | -0.3 | -1.2 | -0.7 | 6.3 | -41.5
O=C(NN=C1CCCC1)c1ccn[nH]1 | 0.2 | -2.4 | 41.7* | -0.9 | 7.6
